LRH-1 inv ag – LRH-1 (NR5A2) inverse agonists, primary screen, cell-based, luminescence, HEK293T, StAR-luciferase reporter; LRH-1 transfected, 24 h; inhibition, % at 3.6 µM; 360,000 compounds, 0.13% hits;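 active means inhibition above the mean inhibition of all tested compounds plus 3 SD, cut at about 73% in these data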;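 further: 0% = DMSO wells and 100% = reporter-only cells lacking LRH-1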
Target sequence (O00482 whole entry, looked up): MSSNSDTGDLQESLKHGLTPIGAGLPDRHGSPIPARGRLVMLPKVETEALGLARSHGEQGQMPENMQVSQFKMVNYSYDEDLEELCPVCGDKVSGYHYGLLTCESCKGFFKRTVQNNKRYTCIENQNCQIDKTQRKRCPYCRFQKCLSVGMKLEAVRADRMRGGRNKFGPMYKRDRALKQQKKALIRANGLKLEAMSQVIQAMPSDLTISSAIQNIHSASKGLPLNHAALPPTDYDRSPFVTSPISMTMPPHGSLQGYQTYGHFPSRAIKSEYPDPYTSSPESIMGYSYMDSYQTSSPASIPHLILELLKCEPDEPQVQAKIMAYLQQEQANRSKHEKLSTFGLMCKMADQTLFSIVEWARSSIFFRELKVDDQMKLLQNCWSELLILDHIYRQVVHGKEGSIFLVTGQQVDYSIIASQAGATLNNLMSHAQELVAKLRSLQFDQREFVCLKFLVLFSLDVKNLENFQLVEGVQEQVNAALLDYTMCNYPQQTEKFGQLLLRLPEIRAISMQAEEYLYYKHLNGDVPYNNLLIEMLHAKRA
Efflux pump mplx – inhibitors of Candida efflux pumps in yeast, primary screen, S. cerevisiae, Nile Red, multiplex; S. cerevisiae Candida pump triplex; inhibition, % at 10 µM; 330,000 compounds, 0.44% hits; AID 485275, 2010;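 active means plate passing quality check with inhibition over a set limit, or well fluorescence over plate mean plus 4 SD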;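 further: Nile Red retained in pooled yeast measured as flow cytometry median fluorescence; 0% = buffer negative control and 100% = Enniatin B positive control; higher means more Nile Red kept so more efflux inhibition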
SRC3 inh – SRC3 coactivator transcriptional activity inhibitors, primary screen, cell-based, luminescence. HEK293 GAL4-SRC3 luciferase reporter. Nuclear receptor coactivator 3 (Homo sapiens), Q9Y6Q9. 360,000 compounds, 0.17% hits. inhibition, % at 3.6 µM;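 active means inhibition above a per-campaign cutoff, the mean of all compounds plus 3 SD, cut at about 60% in these data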;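 further: 0% = DMSO-treated cells and 100% = gossypol-treated cells at 36 µM; higher means less SRC3-driven luciferase light from the GAL4 reporter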
SRC2 inh – inhibition of GAL4-SRC2 driven luciferase reporter, primary screen, SRC2 inhibitor project, cell-based, luminescence; Nuclear receptor coactivator 2 (Homo sapiens), Q15596; HEK293 GAL4-SRC2 luciferase reporter; inhibition, % at 9 µM; 370,000 compounds, 0.17% hits;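 active means inhibition above the mean inhibition of all tested compounds plus 3 SD, set per campaign, cut at about 52% in these data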;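 further: 0% = DMSO treated cells and 100% = cells given Gossypol at 36 µM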
SRC1 inh – SRC1 coactivator transcriptional activity inhibitors, primary screen, cell-based, luminescence; Nuclear receptor coactivator 1 (Homo sapiens), Q15788; HEK293 GAL4-SRC1 luciferase reporter; inhibition, % at 3.6 µM; 360,000 compounds, 0.12% hits; AID 588354, 2011;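 active means inhibition above the campaign mean plus 3 SD, with each screening campaign given its own cutoff, cut at about 60% in these data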;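 further: 0% = DMSO treated cells and 100% = gossypol at 36 µM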
COUP-TFII inh – NR2F2 transcriptional activity inhibitors, primary screen, cell-based, luciferase reporter, HEK293T, luminescence. COUP transcription factor 2 (Homo sapiens), P24468. HEK293T NGFI-A luciferase reporter. inhibition, % at 8.6 µM. 370,000 compounds, 0.7% hits. AID 686940, 2013;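 active means inhibition above a per-plate cutoff, mean inhibition of test wells between control levels plus 3 SD, cut at about 38% in these data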;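 further: cells cotransfected with COUP-TFII expression vector driving the NGFI-A reporter; 0% = median of COUP-TF2 test wells and 100% = reporter-only cells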
Yeast cmpd fluor – counter-screen for efflux pump inhibitors: compound fluorescence; shares compounds with Efflux pump mplx; S. cerevisiae AD/pABC3, flow cytometry; fluorescence ratio to DMSO, % at 10 µM; 1,700 compounds, 4% hits;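 active means fluorescence ratio to DMSO above its plate's cutoff, the plate mean ratio plus 5 SD, cut at about 210% in these data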;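 further: unstained yeast with no Nile Red so the signal is compound autofluorescence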
CaMdr1 efflux inh – inhibitors of Candida albicans Mdr1 efflux, confirmation, flow cytometry, singleplex, Cherry Pick1 set | shares compounds with Efflux pump mplx | 1,700 compounds, 1% hits | S. cerevisiae AD/CaMDR1, Nile Red efflux | inhibition, % at 10 µM; in the data active means inhibition above about 26%;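 further: 0% = DMSO vehicle and 100% = reference inhibitor; higher means more Nile Red retained so more efflux inhibition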
Cdr2 pump inh – inhibitors of Candida albicans Cdr2 efflux pump, confirmation, S. cerevisiae AD/CaCDR2, flow cytometry, cherry pick 1, singleplex | AID 588520, 2011 | Nile Red retention ratio vs DMSO, % at 10 µM | 1,700 compounds, 4% hits | Nile Red retention | shares compounds with Efflux pump mplx; in the data active means Nile Red retention ratio vs DMSO above about 190%;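 further: higher ratio means more blocking of Cdr2 efflux of the dye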
Cdr1 pump inh – inhibitors of Candida albicans Cdr1 efflux pump, confirmation, S. cerevisiae AD/CaCDR1, flow cytometry, cherry pick 1, singleplex; 1,700 compounds, 1% hits; AID 588522, 2011; shares compounds with Efflux pump mplx; Nile Red efflux; inhibition, % at 10 µM;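 active means inhibition above the screen-wide mean plus twice its standard deviation, cut at about 32% in these data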
Starred values were filed as active, the others as inactive. A selection: hits, their analogues and other compounds. The true share with any hit is near 1.2%.

CCOC(=O)C(NC(=O)CC)(Nc1ccccc1)C(F)(F)F (centres undefined) was read as LRH-1 inv ag -9, Efflux pump mplx 5.5*, SRC3 inh 10, SRC2 inh -12, SRC1 inh 13, COUP-TFII inh 22, Yeast cmpd fluor 93, CaMdr1 efflux inh 0, Cdr2 pump inh 94 and Cdr1 pump inh 0.
`Cc1ccc2nc(-c3ccccc3)cc(C(=O)N3CCN(S(=O)(=O)c4c(C)noc4C)CC3)c2c1` gave LRH-1 inv ag 13, Efflux pump mplx 1.1*, SRC3 inh 6, SRC2 inh 3, SRC1 inh -9, COUP-TFII inh 9, Yeast cmpd fluor 104, CaMdr1 efflux inh 0, Cdr2 pump inh 103 and Cdr1 pump inh 0.
For COc1ccc(CN(C)C(=O)c2ccc(NS(=O)(=O)c3ccc(F)cc3)cc2)c(OC)c1OC the results were LRH-1 inv ag 23, Efflux pump mplx 0, SRC3 inh 14, SRC2 inh -6, SRC1 inh -31 and COUP-TFII inh 3.
Screening Clc1cccc(CSc2nnc([C@@H]3CCCN3)o2)c1 returned LRH-1 inv ag 7, Efflux pump mplx 0, SRC3 inh 0, SRC2 inh 10, SRC1 inh 13 and COUP-TFII inh 6.
Cc1ccc(CSc2nnc(CCNC(=O)OC(C)(C)C)o2)cc1 was read as LRH-1 inv ag -25, Efflux pump mplx 0.8*, SRC3 inh 0, SRC2 inh 13, SRC1 inh -2, COUP-TFII inh -2, Yeast cmpd fluor 99, CaMdr1 efflux inh 0, Cdr2 pump inh 95 and Cdr1 pump inh 0.
CC(C)[C@H]1COCCS(=O)(=O)N1Cc1cccc(Cl)c1 was read as LRH-1 inv ag -11, Efflux pump mplx 0, SRC3 inh 6, SRC2 inh -19, SRC1 inh 5 and COUP-TFII inh 11.
`Cc1cc2oc(=O)c(CC(=O)NCCCN(C)C)c(C)c2c2occ(C(C)(C)C)c12` gave Efflux pump mplx 0.9*, Yeast cmpd fluor 108, CaMdr1 efflux inh 0, Cdr2 pump inh 89 and Cdr1 pump inh 0.
Screening CCOC(=O)C1C(c2ccc(C)o2)NC(=O)NC1(O)C(F)(F)F (centres undefined) returned LRH-1 inv ag 2, Efflux pump mplx 0, SRC3 inh 9, SRC2 inh 10, SRC1 inh -5 and COUP-TFII inh -10.
`CC1(C)Cc2c(sc(NC(=O)c3ccc(S(=O)(=O)N4CCCC4)cc3)c2C#N)C(C)(C)N1` gave LRH-1 inv ag 12, Efflux pump mplx 0, SRC3 inh -10, SRC2 inh -16, SRC1 inh 4 and COUP-TFII inh 7.
For Cc1cc(C)nc(N/C(=N\S(=O)(=O)Cc2ccccc2)Nc2ccccc2Br)n1 the results were LRH-1 inv ag -1, Efflux pump mplx 13*, SRC3 inh 14, SRC2 inh -1, SRC1 inh 6, COUP-TFII inh 14, Yeast cmpd fluor 108, CaMdr1 efflux inh 0, Cdr2 pump inh 106 and Cdr1 pump inh 0.
Cc1ccc2sc(N(CCCN(C)C)C(=O)c3ccc(Br)s3)nc2c1C was read as LRH-1 inv ag 3, Efflux pump mplx 0.9*, SRC3 inh 8, SRC2 inh 0, SRC1 inh 6, COUP-TFII inh -7, Yeast cmpd fluor 104, CaMdr1 efflux inh 0, Cdr2 pump inh 280* and Cdr1 pump inh 0.
Screening O=C(NCc1ccc(F)c(F)c1)c1ccc(-c2ccc(F)c(F)c2)c2ccoc12 returned LRH-1 inv ag 24, SRC3 inh 12, SRC2 inh -1, SRC1 inh 7 and COUP-TFII inh 6.
`CCOC(=O)C1(Cc2ccc(OC)cc2)CCN(C(=O)c2cc3ccccc3[nH]2)CC1` gave LRH-1 inv ag -6, Efflux pump mplx 0.5*, SRC3 inh -52, SRC2 inh -8, SRC1 inh -42, COUP-TFII inh -5, Yeast cmpd fluor 92, CaMdr1 efflux inh 0, Cdr2 pump inh 110 and Cdr1 pump inh 0.
`CCCCCOc1ccc(/C=c2\sc3nc(=O)c(-c4ccccc4)nn3c2=O)cc1OC` gave LRH-1 inv ag -14, Efflux pump mplx 0, SRC3 inh 2, SRC2 inh 8, SRC1 inh -1 and COUP-TFII inh 18.
`Cc1ccc2c(c1)N(CC(=O)NC1CCCC1)C(=O)CO2` gave LRH-1 inv ag -12, Efflux pump mplx 0, SRC3 inh -7, SRC2 inh -13, SRC1 inh -4 and COUP-TFII inh 10.
For COc1ccc(CCC(=O)NNC(=O)Cn2nc(C)cc2C)cc1 the results were LRH-1 inv ag 3, Efflux pump mplx 5.5*, SRC3 inh -2, SRC2 inh 16, SRC1 inh -16, COUP-TFII inh -5, Yeast cmpd fluor 110, CaMdr1 efflux inh 0, Cdr2 pump inh 98 and Cdr1 pump inh 0.
For COc1ccc(/C(N)=N/OC(=O)Cc2cccs2)cc1OC the results were LRH-1 inv ag 4, Efflux pump mplx 6.7*, SRC3 inh -25, SRC2 inh -2, SRC1 inh -36, COUP-TFII inh -24, Yeast cmpd fluor 99, CaMdr1 efflux inh 0, Cdr2 pump inh 87 and Cdr1 pump inh 0.
